Measurements: PubChem BioAssay AID1159580 (chemical genetic matrix, 2015)
Where “and” joins values, the source holds several entries; their conditions need not be identical. Equal entries are not always repeated. In all, about 5,500 compounds went through this assay and about 2,000 (36%) were called active. Inconclusive results (about 18%) are left out. Some of the results follow. Unmarked numbers belong to inactive results. Rule as the data show it: active = normalized growth mostly below about 0.91 (no sharp cut-off); inconclusive = no clear call, values can overlap the other calls; inactive = mostly above about 0.92.

Experiment: chemical genetic growth profiling, strain panel (AID 1159580);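 also: tested at 20 µM; growth read once vehicle control cultures reached saturation at 30 °C; 1 = growth at the plate median or of vehicle wells; lower values mean less growth of the strain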
Conditions: growth OD
[1] = S. cerevisiae deletion strains, locus YAL013W, strain DEP1, hits give low values
[2] = S. cerevisiae deletion strains, locus YBR229C, strain ROT2, hits give low values
[3] = S. cerevisiae deletion strains, locus YDL101C, strain DUN1, hits give low values
[4] = S. cerevisiae deletion strains, locus YDL134C, strain PPH21, hits give low values
[5] = S. cerevisiae deletion strains, locus YDR150W, strain NUM1, hits give low values
[6] = S. cerevisiae deletion strains, locus YEL061C, strain CIN8, hits give low values
[7] = S. cerevisiae deletion strains, locus YGR078C, strain PAC10, hits give low values
[8] = S. cerevisiae deletion strains, locus YGR229C, strain SMI1, hits give low values
[9] = S. cerevisiae deletion strains, locus YHR030C, strain SLT2, hits give low values
[10] = S. cerevisiae deletion strains, locus YJR043C, strain POL32, hits give low values
[11] = S. cerevisiae deletion strains, locus YJR075W, strain HOC1, hits give low values
[12] = S. cerevisiae deletion strains, locus YKL190W, strain CNB1, hits give low values
[13] = S. cerevisiae deletion strains, locus YLR039C, strain RIC1, hits give low values
[14] = S. cerevisiae deletion strains, locus YLR262C, strain YPT6, hits give low values
[15] = S. cerevisiae deletion strains, locus YMR263W, strain SAP30, hits give low values
[16] = S. cerevisiae deletion strains, locus YNL153C, strain GIM3, hits give low values
[17] = S. cerevisiae deletion strains, locus YNL322C, strain KRE1, hits give low values
[18] = S. cerevisiae deletion strains, locus YOL006C, strain TOP1, hits give low values
[19] = S. cerevisiae deletion strains, locus YPL055C, strain LGE1, hits give low values
[20] = S. cerevisiae deletion strains, locus YPL241C, strain CIN2, hits give low values

## CC(=O)N[C@@H]1[C@@H](C(O)[C@H](O)CO)O[C@](O)(C(=O)O)C[C@@H]1O (some centres not stated)
[1]
  normalized growth: 1.01
S. cerevisiae deletion strains, locus YBR021W, strain FUR4, hits give low values
  normalized growth: 1.02
[2]
  normalized growth: 1
S. cerevisiae deletion strains, locus YCL029C, strain bik1, hits give low values
  normalized growth: 0.997
S. cerevisiae deletion strains, locus YDL035C, strain GPR1, hits give low values
  normalized growth: 1.01
S. cerevisiae deletion strains, locus YDL074C, strain BRE1, hits give low values
  normalized growth: 1.04
[3]
  normalized growth: 1.03
[4]
  normalized growth: 1
S. cerevisiae deletion strains, locus YDL185W, strain tfp1, hits give low values
  normalized growth: 1.02
S. cerevisiae deletion strains, locus YDL192W, strain arf1, hits give low values
  normalized growth: 0.999
S. cerevisiae deletion strains, locus YDR101C, strain arx1, hits give low values
  normalized growth: 1
[5]
  normalized growth: 1
S. cerevisiae deletion strains, locus YDR162C, strain NBP2, hits give low values
  normalized growth: 1.02
S. cerevisiae deletion strains, locus YDR318W, strain mcm21, hits give low values
  normalized growth: 1.01
S. cerevisiae deletion strains, locus YDR388W, hits give low values
  normalized growth: 1.01
S. cerevisiae deletion strains, locus YDR502C, strain sam2, hits give low values
  normalized growth: 0.998
[6]
  normalized growth: 1
S. cerevisiae deletion strains, locus YER110C, hits give low values
  normalized growth: 1
S. cerevisiae deletion strains, locus YER155C, strain BEM2, hits give low values
  normalized growth: 1
S. cerevisiae deletion strains, locus YER167W, strain BCK2, hits give low values
  normalized growth: 1
S. cerevisiae deletion strains, locus YGL078C, strain dbp3, hits give low values
  normalized growth: 0.982
S. cerevisiae deletion strains, locus YGL086W, strain mad1, hits give low values
  normalized growth: 1
S. cerevisiae deletion strains, locus YGL248W, strain PDE1, hits give low values
  normalized growth: 1.01
[7]
  normalized growth: 1.03
S. cerevisiae deletion strains, locus YGR135W, strain pre9, hits give low values
  normalized growth: 1.01
[8]
  normalized growth: 1.02
S. cerevisiae deletion strains, locus YGR252W, strain gcn5, hits give low values
  normalized growth: 0.958
[9]
  normalized growth: 0.998 and 1.01
S. cerevisiae deletion strains, locus YHR079C, strain IRE1 (second series), hits give low values
  normalized growth: 1.01
S. cerevisiae deletion strains, locus YHR079C, strain IRE1, hits give low values
  normalized growth: 1
S. cerevisiae deletion strains, locus YHR094C, strain hxt1, hits give low values
  normalized growth: 1.01
S. cerevisiae deletion strains, locus YHR129C, strain ARP1, hits give low values
  normalized growth: 1.02
S. cerevisiae deletion strains, locus YHR200W, strain rpn10, hits give low values
  normalized growth: 1.01
S. cerevisiae deletion strains, locus YIL066C, strain RNR3, hits give low values
  normalized growth: 1.02
S. cerevisiae deletion strains, locus YIL073C, strain SPO22, hits give low values
  normalized growth: 1.02
S. cerevisiae deletion strains, locus YIL125W, strain kgd1, hits give low values
  normalized growth: 0.993
S. cerevisiae deletion strains, locus YIR030C, strain dcg1, hits give low values
  normalized growth: 0.999
S. cerevisiae deletion strains, locus YJL095W, strain BCK1, hits give low values
  normalized growth: 1.06 and 0.995
S. cerevisiae deletion strains, locus YJL134W, strain LCB3, hits give low values
  normalized growth: 1.01
S. cerevisiae deletion strains, locus YJL168C, strain set2, hits give low values
  normalized growth: 1.01
S. cerevisiae deletion strains, locus YJL187C, strain SWE1 (second series), hits give low values
  normalized growth: 1.04
[10]
  normalized growth: 1.04
S. cerevisiae deletion strains, locus YJR066W, strain TOR1, hits give low values
  normalized growth: 0.916
[11]
  normalized growth: 1.02
S. cerevisiae deletion strains, locus YKL009W, strain mrt4, hits give low values
  normalized growth: 1.02
S. cerevisiae deletion strains, locus YKL068W, hits give low values
  normalized growth: 0.998
S. cerevisiae deletion strains, locus YKL085W, strain MDH1 (second series), hits give low values
  normalized growth: 1
S. cerevisiae deletion strains, locus YKL085W, strain MDH1, hits give low values
  normalized growth: 1
[12]
  normalized growth: 1.01
S. cerevisiae deletion strains, locus YKR001C, strain vps1, hits give low values
  normalized growth: 1.01
[13]
  normalized growth: 1.02
S. cerevisiae deletion strains, locus YLR058C, strain SHM2, hits give low values
  normalized growth: 1.01
S. cerevisiae deletion strains, locus YLR102C, strain apc9, hits give low values
  normalized growth: 1.01
S. cerevisiae deletion strains, locus YLR113W, strain HOG1, hits give low values
  normalized growth: 1.05
[14]
  normalized growth: 1.03
S. cerevisiae deletion strains, locus YLR268W, strain sec22, hits give low values
  normalized growth: 1.07
S. cerevisiae deletion strains, locus YLR330W, strain CHS5, hits give low values
  normalized growth: 1
S. cerevisiae deletion strains, locus YLR342W, strain FKS1 (second series), hits give low values
  normalized growth: 1.02
S. cerevisiae deletion strains, locus YLR371W, strain rom2, hits give low values
  normalized growth: 1.01
S. cerevisiae deletion strains, locus YLR418C, strain cdc73, hits give low values
  normalized growth: 1.01
S. cerevisiae deletion strains, locus YML016C, strain PPZ1, hits give low values
  normalized growth: 1.01
S. cerevisiae deletion strains, locus YML032C, strain rad52, hits give low values
  normalized growth: 1.05
S. cerevisiae deletion strains, locus YML124C, strain tub3, hits give low values
  normalized growth: 0.997
S. cerevisiae deletion strains, locus YMR078C, strain ctf18, hits give low values
  normalized growth: 1.01
S. cerevisiae deletion strains, locus YMR223W, strain ubp8, hits give low values
  normalized growth: 0.975
[15]
  normalized growth: 1.02
S. cerevisiae deletion strains, locus YMR307W, strain GAS1, hits give low values
  normalized growth: 1.01
S. cerevisiae deletion strains, locus YNL067W, strain RPL9B, hits give low values
  normalized growth: 1.05
S. cerevisiae deletion strains, locus YNL128W, strain TEP1, hits give low values
  normalized growth: 1.03
[16]
  normalized growth: 1.04
S. cerevisiae deletion strains, locus YNL183C, strain NPR1, hits give low values
  normalized growth: 0.913
S. cerevisiae deletion strains, locus YNL233W, strain BNI4, hits give low values
  normalized growth: 1.03
S. cerevisiae deletion strains, locus YNL250W, strain rad50, hits give low values
  normalized growth: 0.999
S. cerevisiae deletion strains, locus YNL271C, strain bni1, hits give low values
  normalized growth: 1.01
S. cerevisiae deletion strains, locus YNL298W, strain CLA4, hits give low values
  normalized growth: 0.994
S. cerevisiae deletion strains, locus YNL307C, strain MCK1, hits give low values
  normalized growth: 1
[17]
  normalized growth: 1
S. cerevisiae deletion strains, locus YNR052C, strain pop2, hits give low values
  normalized growth: 1.01
[18]
  normalized growth: 1.15
S. cerevisiae deletion strains, locus YOL012C, strain htz1
  normalized growth: 1.02
S. cerevisiae deletion strains, locus YOL147C, strain pex11, hits give low values
  normalized growth: 1
S. cerevisiae deletion strains, locus YOR061W, strain CKA2, hits give low values
  normalized growth: 1.01
S. cerevisiae deletion strains, locus YOR069W, strain VPS5, hits give low values
  normalized growth: 1.01
S. cerevisiae deletion strains, locus YOR136W, strain idh2, hits give low values
  normalized growth: 0.986
S. cerevisiae deletion strains, locus YOR144C, strain elg1, hits give low values
  normalized growth: 0.994
S. cerevisiae deletion strains, locus YOR184W, strain ser1, hits give low values
  normalized growth: 0.994
S. cerevisiae deletion strains, locus YOR231W, strain MKK1, hits give low values
  normalized growth: 0.996
S. cerevisiae deletion strains, locus YOR316C, strain cot1, hits give low values
  normalized growth: 1.01
[19]
  normalized growth: 1.02
[20]
  normalized growth: 1.01
S. cerevisiae deletion strains, locus YPL256C, strain CLN2, hits give low values
  normalized growth: 0.99
S. cerevisiae deletion strains, locus YPR119W, strain clb2, hits give low values
  normalized growth: 1
S. cerevisiae deletion strains, locus YPR141C, strain kar3, hits give low values
  normalized growth: 0.999
S. cerevisiae deletion strains, locus YPR163C, strain tif3, hits give low values
  normalized growth: 1.01
S. cerevisiae deletion strains, locus YPR167C, strain met16, hits give low values
  normalized growth: 1
S. cerevisiae deletion strains, strain wtn01, hits give low values
  normalized growth: 1.01
S. cerevisiae strains, strain wild type, hits give low values
  normalized growth: 1.01

## S=C(NCCCn1ccnc1)Nc1cc(Cl)ccc1Cl
[1]
  normalized growth: 1.02
[2]
  normalized growth: 0.987
S. cerevisiae deletion strains, locus YCL061C, strain MRC1, hits give low values
  normalized growth: 0.979
[3]
  normalized growth: 0.963
[4]
  normalized growth: 0.868 (active)
[5]
  normalized growth: 1.01
[6]
  normalized growth: 1.02
[7]
  normalized growth: 0.982
[8]
  normalized growth: 0.994
[9]
  normalized growth: 0.745
S. cerevisiae deletion strains, locus YHR087W, strain rtc3, hits give low values
  normalized growth: 1.04
S. cerevisiae deletion strains, locus YJL187C, strain SWE1, hits give low values
  normalized growth: 1.01
[10]
  normalized growth: 1
[11]
  normalized growth: 0.979
[12]
  normalized growth: 0.994
[13]
  normalized growth: 0.973
S. cerevisiae deletion strains, locus YLR058C, strain SHM2 (second series), hits give low values
  normalized growth: 1.02
S. cerevisiae deletion strains, locus YLR085C, strain ARP6, hits give low values
  normalized growth: 0.839
[14]
  normalized growth: 1.05
S. cerevisiae deletion strains, locus YML094W, strain GIM5, hits give low values
  normalized growth: 1.01
S. cerevisiae deletion strains, locus YMR219W, strain ESC1, hits give low values
  normalized growth: 1
[15]
  normalized growth: 1.01
[16]
  normalized growth: 0.987
S. cerevisiae deletion strains, locus YNL298W, strain CLA4 (second series), hits give low values
  normalized growth: 0.971
[17]
  normalized growth: 0.992
S. cerevisiae deletion strains, locus YNR030W, strain Alg12, hits give low values
  normalized growth: 1.01
[18]
  normalized growth: 0.938
[19]
  normalized growth: 1
[20]
  normalized growth: 0.983
S. cerevisiae deletion strains, locus YPR135W, strain CTF4, hits give low values
  normalized growth: 0.754
